For assay [1], the target named is Tumor necrosis factor receptor superfamily member 10B (Homo sapiens) (UniProt O14763). In words: caspase-8 TRAIL sensitization, hit retest, confirmation, cell-based, NB7+caspase-8, with/without TRAIL, luminescence panel (AID 651596). The conditions noted are these: NB7 neuroblastoma + caspase-8, TRAIL sensitization, luminescence viability, with TRAIL, mean of runs, at 10 µM, stronger effect = higher value.

Assay in assay [2]: as above
As to conditions: NB7 neuroblastoma + caspase-8, without TRAIL, luminescence viability, without TRAIL, mean of runs, at 10 µM; in the data active means activity above about 50%; inactive means the rest.

Chain of Tumor necrosis factor receptor superfamily member 10B (Homo sapiens) (O14763 whole entry, looked up): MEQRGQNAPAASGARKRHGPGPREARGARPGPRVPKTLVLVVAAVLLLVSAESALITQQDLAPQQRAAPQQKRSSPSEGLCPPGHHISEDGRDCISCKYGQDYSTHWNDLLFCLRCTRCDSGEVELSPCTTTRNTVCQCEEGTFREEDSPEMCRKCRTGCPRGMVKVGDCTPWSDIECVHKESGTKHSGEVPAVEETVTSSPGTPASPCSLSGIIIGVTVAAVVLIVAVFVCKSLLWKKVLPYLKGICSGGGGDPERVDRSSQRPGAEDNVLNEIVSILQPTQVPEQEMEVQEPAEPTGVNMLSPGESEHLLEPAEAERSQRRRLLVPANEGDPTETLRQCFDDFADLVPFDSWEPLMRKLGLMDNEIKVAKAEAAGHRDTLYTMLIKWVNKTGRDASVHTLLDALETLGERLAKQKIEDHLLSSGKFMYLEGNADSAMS

Regarding `COc1ccc(/C=C/C(=O)c2c(O)cc(C)oc2=O)c(OC)c1`, the activity in assay [1] was 91.1%; in assay [2], 92.5%.

As to `O=C(N/N=C/c1cccc(NC(=O)c2ccc(Cl)cc2)c1)c1ccc(O)cc1`, the results for the activity in assay [1] and in assay [2] were 58.4% and 42%, respectively.

On to `O=C(/C=C/c1ccco1)Nc1scc(-c2ccccc2)c1C(=O)O`, for which the activity in assay [1] came to 51.9%; in assay [2] it was 39.8%.

For `O=C(Nc1nnc(SCC(=O)N2CCOCC2)s1)c1ccccc1`, the activity stood at 80% in assay [1] and 77.4% in assay [2].

As to `CC1CCc2nc(NC(=O)c3ccco3)sc2C1` (configuration not stated), the activity in assay [1] amounted to 90.5%; in assay [2], 89%.

As for `CC(C)c1ccc(/C=N/NC(=O)c2c(Cl)cnn2C)cc1`, the activity amounted to 80.1% in assay [1] and 71.3% in assay [2].

`COCCNC(=O)c1c[nH]c2ccc(S(=O)(=O)N3CCc4ccccc43)cc2c1=O`: the activity is 74.2% in assay [1] and 82.7% in assay [2].

Consider `COc1ccc2nc(NN=C(C)c3ccccn3)cc(C)c2c1`, for which the activity in assay [1] is 74%; in assay [2] it was 80.1%.

Consider `CC(C)Cc1ccc(C(C)CC2=CCC(CN(C)C)C2=O)cc1` (configuration not stated), for which the activity in assay [1] was determined as 86.2%; in assay [2], 91.8%.

Regarding `CCOC(=O)c1cc2c(C)n(-c3ccc(C)cc3)c(C)c2ccc1=O`, the activity in assay [1] is 74.9%; in assay [2] it was 63.9%.

In the case of `O=c1c2sc(-c3ccccc3)cc2nc2n1CCC2`, the values for the activity in assay [1] and in assay [2] were 46.9% and 50%, respectively.

As for `COc1cccc(/C=C/C(=O)NNC(=O)c2ccco2)c1OC`, the activity in assay [1] was determined as 66.7%; in assay [2], 62.8%.

As for `CCCOc1ccc(-c2nnc(-c3ccco3)o2)cc1`, the activity in assay [1] came out at 53.5%; in assay [2] it was 50.9%.

In the case of `O=C1[C@H]2[C@@H](/C=C/c3ccccc3)N3C(=O)CN(CC4CC4)C(=O)[C@@]3(Cc3ccccc3)[C@H]2C(=O)N1c1ccccc1`, the activity was found to be 73.9% in assay [1] and 97.8% in assay [2].

For the compound `Cc1cc2nc(N3C(=O)CNC3=S)sc2cc1C`, the activity in assay [1] turned out to be 67.8%; in assay [2] it was 64.7%.

Consider `Cc1cc(-c2ccccc2)nc(N/N=C/c2ccccc2)n1`, for which the figures for the activity in assay [1] and in assay [2] were 61.6% and 50.3%, respectively.

Take `COc1cc(SC)ccc1C(=O)NNC(=O)c1cc(C)oc1C`: the activity in assay [1] worked out at 71.4%; in assay [2], 70.8%.

As to `O=C(NCC1CC1)c1ccc2c3n(nc2c1)-c1ccccc1CO3`, the activity was 89.8% in assay [1] and 89.5% in assay [2].

In the case of `Cn1c(=O)n(CCc2ccccc2)c(=O)c2c1nc1n2CCCN1CCc1ccccc1`, the activity in assay [1] turned out to be 21.1%; in assay [2], 24.9%.

Consider `COc1ccc(/C=N\n2nnc3ccccc32)cc1`, for which the activity was determined as 53.3% in assay [1] and 42.7% in assay [2].

On to `CCCn1c(C)cc(C(=O)COC(=O)c2cc(=O)[nH]c3ccccc23)c1C`, for which the activity was 61.2% in assay [1] and 59.1% in assay [2].

Take `CCOc1ccc(-c2cc(C(=O)N/N=C/c3cccnc3)c3ccccc3n2)cc1`: the activity in assay [1] was determined as 74.2%; in assay [2], 74.4%.

Turning to `NC1=NC[C@H](CC2CCCCC2)N1CCc1cc(C(F)(F)F)cc(C(F)(F)F)c1`, the activity in assay [1] was found to be 40.9%; in assay [2] it was 80%.

As for `CN1/C(=C\C(=O)C[n+]2ccc(C(=O)c3ccccc3)cc2)C(C)(C)c2ccccc21`, the activity in assay [1] is 15.8%; in assay [2], 27.4%.

For the compound `Cn1c(N)c(C(=O)COC(=O)c2cc(S(=O)(=O)N3CCOCC3)ccc2F)c(=O)n(C)c1=O`, the activity came to 90.6% in assay [1] and 93.8% in assay [2].

On to `CCCCC(=O)Nc1cc(C)c2c(=O)oc3ccccc3c2n1`, for which the activity came out at 62.4% in assay [1] and 56.6% in assay [2].

Regarding `Cc1ccccc1Nc1nn2c(=O)c3ccccc3nc2s1`, the activity stood at 54.2% in assay [1] and 62.8% in assay [2].

`O=C(CC1CCCC1)Nc1nc2ccccc2[nH]1`: the activity in assay [1] is 49.7%; in assay [2], 62.4%.

For the compound `Cc1ccc2c(c1)N=C(c1ccccc1)CC(C(Cl)Cl)=N2`, the activity amounted to 29.4% in assay [1] and 18% in assay [2].

With `CCC(COC)Oc1cc(NCc2ccccc2)c2ncn(C(C)C)c2c1` (configuration not stated), the activity in assay [1] is -8.03%; in assay [2], -13.1%.

Consider `CN1CCN(Cc2nc3ccccc3c(=O)n2Cc2nc(-c3ccc4ccccc4c3)cs2)CC1`, for which the results for the activity in assay [1] and in assay [2] were 67.3% and 91.5%, respectively.

Regarding `Cc1ccc(NC(=O)c2nc(S(=O)(=O)Cc3ccccc3)ncc2Cl)cc1`, the values for the activity in assay [1] and in assay [2] were 83.5% and 96.1%, respectively.

For the compound `CCOc1ccc(N=Cc2c(C)[nH]n(-c3nc4ccccc4[nH]3)c2=O)cc1`, the activity amounted to 87.4% in assay [1] and 86.2% in assay [2].

On to `Cc1nc2c(-c3ccc(F)cc3)cnn2c(N)c1-c1ccc(F)cc1`, for which the figures for the activity in assay [1] and in assay [2] were 66.2% and 57%, respectively.

For `Cc1ccc(N(NC(=O)C(O)(c2ccccc2)c2ccccc2)C(=O)CCl)cc1`, the activity amounted to 98.5% in assay [1] and 97.6% in assay [2].

As for `CC(=O)n1cc(N(C(=O)CCl)c2ccc(Cl)cc2)c2ccccc21`, the activity in assay [1] stood at 98.5%; in assay [2], 98.9%.

For the compound `O=C(c1ccncc1)N(Cc1cc2ccccc2[nH]c1=O)C1CCCCC1`, the activity in assay [1] turned out to be 72.5%; in assay [2], 78.4%.

On to `COc1cccc(C(=O)/C=C2\Sc3ccccc3N2C)c1`, for which the activity was 56.7% in assay [1] and 29.4% in assay [2].

Turning to `COc1ccc(S(=O)(=O)N2CCN(c3ccc4nnc(-c5ccccc5)n4n3)CC2)cc1`, the activity in assay [1] came out at 58%; in assay [2], 66.5%.

As for `O=C(N/N=C/c1ccccc1)c1ccc2c(c1)OCO2`, the figures for the activity in assay [1] and in assay [2] were 61.2% and 56.1%, respectively.

On to `Cc1ccc(C(=O)Nc2ccc3nccnc3c2)cc1`, for which the activity in assay [1] turned out to be 77.5%; in assay [2], 74.8%.

In the case of `COc1ccc(-c2cn3cc(C)ccc3n2)cc1Br`, the activity came out at 82.2% in assay [1] and 77.3% in assay [2].

For the compound `COc1ccccc1N1CCN(c2ccc(-c3ccccc3)nn2)CC1`, the activity was determined as 80.9% in assay [1] and 86.2% in assay [2].

`COc1ccc(Oc2c(Cl)cnn(-c3ccc(C)cc3)c2=O)cc1`: the activity in assay [1] is 96.9%; in assay [2], 89.9%.

In the case of `COc1ccc(/C(N)=N/OC(=O)c2ccc3ccccc3c2)cc1OC`, the activity in assay [1] was found to be 99%; in assay [2], 98%.

Take `Cc1cc(C)cc(NS(=O)(=O)c2ccc3[nH]cc(C(=O)NCc4ccco4)c(=O)c3c2)c1`: the activity in assay [1] is 80%; in assay [2], 85.3%.

Values taken from PubChem BioAssay.
